Giardia FBPA inh: qHTS Assay for Inhibitors of Fructose-1,6-bisphosphate Aldolase from Giardia Lamblia; Potency, µM (series often up to 59.6 µM), for the others: at the highest dose activity, negative = inhibition, usual class: inhibitors; actives 0.71% (n = 290,000); AID 2451, 2010; purified Giardia FBPA; note: % is set by controls: 0 for no effect and ±100 for the full control effect; nearly all actives have a fitted effect of over 55% in size
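40 nM FBPA preincubated 10 min at RT with compound (up to 57.5 uM final), then substrate plus GAPDH/TPI/NAD/arsenate coupling and diaphorase/resazurin added. Fluorescence read after 20 min at RT, 525/598 nm.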
LmPK inhibitor: qHTS Assay for Inhibitors of Leishmania Mexicana Pyruvate Kinase (LmPK); Potency, µM (highest dose often 57.5 µM), for inactives: top-dose activity change, negative = inhibition, most hits filed as inhibitors; purified LmPK, Kinase-Glo ATP luminescence, 1 h; actives 0.37% (n = 290,000); Q27686; note: % is set by controls: 0 for no effect and ±100 for the full control effect
Target sequence (Q27686 whole entry, looked up): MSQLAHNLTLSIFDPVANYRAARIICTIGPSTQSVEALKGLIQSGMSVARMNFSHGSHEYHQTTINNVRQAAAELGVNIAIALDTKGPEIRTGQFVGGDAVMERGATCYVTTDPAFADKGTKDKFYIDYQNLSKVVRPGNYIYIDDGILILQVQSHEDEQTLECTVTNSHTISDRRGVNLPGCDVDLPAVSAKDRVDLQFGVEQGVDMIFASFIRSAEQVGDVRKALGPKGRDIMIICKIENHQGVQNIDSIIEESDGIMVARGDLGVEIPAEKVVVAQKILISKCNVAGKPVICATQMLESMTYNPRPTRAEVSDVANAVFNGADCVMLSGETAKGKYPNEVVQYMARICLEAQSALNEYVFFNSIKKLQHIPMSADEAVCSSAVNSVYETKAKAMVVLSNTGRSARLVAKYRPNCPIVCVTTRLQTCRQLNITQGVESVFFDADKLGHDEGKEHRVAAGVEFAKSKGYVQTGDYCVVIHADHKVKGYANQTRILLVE
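qHTS format; LmPK 0.1 nM; substrates PEP 0.5 mM and ADP 0.1 mM. One-hour room-temperature incubation, then coupled luciferase luminescence; 0.5 nM enzyme wells mark activation.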
AMA1-RON2 inh: qHTS for Inhibitors of AMA1-RON; Towards Development of Antimalarial Drug Lead: Primary Screen | AlphaScreen AMA1-biotinylated RON2 peptide binding | Plasmodium falciparum AMA1 (3D7) - RON2 peptide interaction | actives 0.2% (n = 360,000) | Potency, µM (doses to about 58.2 µM), without a hit: at the top dose activity change, negative = inhibition, most hits filed as inhibitors;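 note: 0% = vehicle wells and -100% = peptide control; nearly all actives have a fitted effect of over 45% in size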
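AMA1 (3D7) with his tag at 25 nM final met compounds first, then biotinylated RON2 peptide at 25 nM; detection used donor plus acceptor beads, 10 µg/mL apiece, read by AlphaScreen after 30 min at room temperature.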
Tb PYK inh: qHTS of Trypanosoma Brucei Inhibitors; pyruvate kinase (Trypanosoma brucei), Q57TT1; TbPYK enzyme, Kinase-Glo Plus ATP luminescence, 45 min; Potency, µM (doses to about 76.8 µM), for inactives: top-dose activity, negative = inhibition, most hits filed as inhibitors; actives 0.12% (n = 410,000); AID 624173, 2012; note: % is set by controls: 0 for no effect and ±100 for the full control effect; nearly all actives have a fitted effect of over 50% in size
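T. brucei PYK with substrate was exposed to pin-transferred compounds across a concentration series, then started with 130 uM ADP (final). After 45 min at room temperature, Kinase-Glo Plus luminescence was read, normalized and curve-fitted.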
NS1 inh: qHTS Assay for Inhibitors of Influenza NS1 Protein Function; actives 0.4% (n = 270,000); Potency, µM (titrated, usually from 46.1 µM), inactives show at the highest dose activity, positive = more growth; AID 2326, 2010; calls by dose curve; note: actives are rising curves; nearly all actives have a fitted effect of over 50% in size
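Read-out: OD600 growth recovery of NS1-expressing budding yeast. Cells grown overnight at 30C in -URA glucose medium, washed, resuspended and diluted 1:100 in 2% galactose assay medium, pH 6.0. Same strain lacking NS1 served as positive control.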
Active calls of the source: *; u = inconclusive; x = no result given; [ ] = remark or other dose. Only some compounds are listed: those with a hit (about 1.2% of all), similar ones and a draw of the others. Unless noted, calls come from the whole dose curve; as a rule, active = well fitted curve in the direction sought with a large enough effect; inconclusive = small, poorly fitted or top-dose-only effect, or another doubt; inactive = no such curve, though single readings can be large; an effect the other way counts as inactive or inconclusive. Potency is the fitted concentration of half-maximal effect.

SMILES	Giardia FBPA inh	LmPK inhibitor	AMA1-RON2 inh	Tb PYK inh	NS1 inh
C=CCN1C(=O)N/C(=C/c2ccc(C)o2)C1=O	16µM*	3%	10%	u	-37%
Cc1ccc2c(CNCc3cccs3)c(C(=O)O)n(Cc3ccc(F)cc3)c2c1	x	x	x	-12%	x
Cc1cc(C)c(NC(=S)N(CCN(C)C)Cc2cccs2)c(C)c1	6%	-3%	-21%	11%	x
COc1ccc(NC(=O)N2CCc3ccccc32)cc1	-26%	13µM*	-10%	u	-47%
Cc1cc(C(=O)N/N=C/c2ccc3c(c2)OCO3)c(C)o1	-3%	14µM*	-15%	4%	-8%
Cc1ccc(-n2c(-c3ccc(Cl)cc3Cl)n[nH]c2=S)cc1	16%	u	47%	u	3%
CCOC(=O)C1(O)Oc2cc(OC)cc(OC)c2C(=O)C1c1ccccc1 (stereo unspecified)	15%	x	x	x	x
Cc1cc(C(=O)COC(=O)c2cccnc2Cl)c(C)n1CC1CCCO1 (stereo unspecified)	0%	25µM*	-12%	-23%	3%
CN(C)CCCN1CCC2(CCC(C(C)(C)C)CC2)CC1	x	x	x	x	-8%
Cc1ccsc1C=C1C(=O)c2ccccc2C1=O	0%	14µM*	-21%	-8%	-87%
COc1ccc(C2CC(=O)N3CN(c4ccc(C)c(Cl)c4)CSC3=C2C#N)cc1OC (stereo unspecified)	5µM*	16%	34%	u	-69%
COc1cc(OC)c2ccc(=O)oc2c1C(CCN1CCN(c2ccccc2)CC1)c1ccc(N(C)C)cc1 (stereo unspecified)	-6%	2%	25µM*	0%	-4%
O=[N+]([O-])c1ccc(N2CCN(CC3CCCCC3)CC2)cc1	u	-1%	u	7%	-5%
Oc1ccc(N=Nc2c(O)ccc3ccccc23)cc1	u	-18%	17µM*	-5%	-36%
O=C(O)C(=O)Nc1cccc(C2=NN=N[N]2)c1	x	x	x	0%	x
COc1ccc(-n2nc([N+](=O)[O-])c(=NCCC3=CCCCC3)n2O)cc1	-8%	0%	16µM*	-1%	-2%
CCc1ccc(C(=O)COC(=O)c2cccs2)cc1	2%	16µM*	64%	-15%	-63%
CC(C)n1nnc2cc(C(=O)O)ccc21	-9%	x	x	x	x
COc1cc(NS(=O)(=O)c2ccc(C)cc2)c2ncccc2c1	u	4%	-9%	5%	-28%
COc1cc(NS(=O)(=O)c2ccc([N+](=O)[O-])cc2)c2ncccc2c1	18µM*	x	x	x	x
O=C(O)CCNc1cc(N2CCN(C(=O)c3ccco3)CC2)c2noc3c2c1C(=O)c1ccccc1-3	u	-4%	32µM*	u	25%
Cc1ccc(C)c(-n2c(Cc3cccs3)n[nH]c2=S)c1	3%	10µM*	38%	u	16%
COc1cc(C2CC(=O)Oc3c(C(CCN4CCN(c5ccccc5)CC4)c4ccc(N(C)C)cc4)c(OC)cc(OC)c32)cc(OC)c1OC (stereo unspecified)	-6%	5%	14µM*	-6%	-31%
Cn1c(=O)c2c(nc(N3CCOCC3)n2Cc2ccccc2F)n(C)c1=O	x	x	x	-7%	x
O=c1c2nc(Br)n([C@@H]3O[C@@H]4CO[P@@](O)(=S)O[C@H]4[C@H]3O)c2nc2[nH]c(-c3ccccc3)cn12	-23%	x	x	x	x
SMILES	Giardia FBPA inh	LmPK inhibitor	AMA1-RON2 inh	Tb PYK inh	NS1 inh
CCc1nnc(N/N=C/c2ccc(-c3ccc([N+](=O)[O-])cc3)o2)n1N	4.5µM*	0%	75%	-6%	x
COc1cc2c(cc1OC)C(c1ccc(-c3ccc(Cl)c(Cl)c3)o1)=NCC2	-21%	13µM*	-27%	-28%	-69%
COc1ccc(CCNC(=O)CSCc2nc(-c3cccc(C)c3)oc2C)cc1OC	x	x	x	1%	x
c1ccc(-c2ccc(-c3nc(-c4ccccn4)no3)cc2)cc1	-2%	14µM*	60%	u	-64%
O=C(COC(=O)c1ccc[nH]c1=O)Nc1cc(S(=O)(=O)N2CCCCC2)ccc1Cl	3%	1%	33%	-3%	x
N/C(=N\OC(=O)c1ccco1)c1ccccn1	-4%	13µM*	70%	u	-4%
CC(C)=CCC1=C(OCC(=O)O)C(=O)c2ccccc2C1=O	1.3µM*	9%	-2%	-9%	-17%
CSc1ccc(/C=N/NC(=O)c2cccc(O)c2)cc1	-2%	8.9µM*	-3%	-11%	2%
Cc1ccccc1NNC(N)=S	u	0%	21%	-9%	x
C=CCN1C=C/C(=C\C=C(C#N)C#N)c2ccccc21	-5%	-25%	14µM*	u	6%
O=c1c2ccccc2sn1-c1nccs1	u	0%	2%	5.6µM*	x
COc1cc(NC(=O)CSc2ncc3c(n2)-c2ccc(Cl)cc2N(Cc2ccccc2)S3(=O)=O)cc(OC)c1	x	x	x	-13%	x
COc1ccc(NC(=O)C(C)n2nnc3sc(-c4ccccc4)cc3c2=O)cc1Cl (stereo unspecified)	x	x	x	-7%	x
Cn1c(=O)c(Nc2ccc(O)cc2)c2c3c(cccc31)C(=O)c1ccccc1-2	u	-12%	25µM*	-6%	u
CC[C@H](C)[C@H](NC(=O)[C@H](Cc1ccc(O)cc1)NC(=O)[C@H](Cc1cnc[nH]1)NC(=O)[C@H](CCCNC(=N)N)NC(=O)[C@H](CC(C)C)NC(=O)[C@H](C)NC(=O)[C@H](CO)NC(=O)[C@H](Cc1ccc(O)cc1)NC(=O)[C@H](Cc1ccc(O)cc1)NC(=O)[C@H](CCCNC(=N)N)NC(=O)[C@H](C)NC(=O)[C@H](CCSC)NC(=O)[C@H](CC(=O)O)NC(=O)[C@H](CCC(=O)O)NC(=O)[C@H](C)NC(=O)[C@@H]1CCCN1C(=O)[C@H](C)NC(=O)[C@H](CC(=O)O)NC(=O)[C@H](CCC(=O)O)NC(=O)CNC(=O)[C@@H]1CCCN1C(=O)[C@H](CC(N)=O)NC(=O)[C@H](CC(=O)O)NC(=O)[C@@H]1CCCN1C(=O)[C@H](CCCCN)NC(=O)[C@H](CO)NC(=O)[C@@H]1CCCN1C(=O)[C@@H](N)Cc1ccc(O)cc1)C(=O)N[C@@H](CC(N)=O)C(=O)N[C@@H](CC(C)C)C(=O)N[C@@H](CC(C)C)C(=O)N[C@H](C(=O)N[C@@H](CCCNC(=N)N)C(=O)N1CCC[C@H]1C(=O)N[C@@H](CCCNC(=N)N)C(=O)N[C@@H](Cc1ccc(O)cc1)C(N)=O)[C@@H](C)O	-2%	x	x	x	x
O=C(NC1CCCC1)O[C@@H]1C(=O)c2cc(Br)ccc2O[C@H]1c1ccc2c(c1)OCO2	2%	x	x	x	x
COc1ccc(N/N=C(/C(C)=O)N2CCCc3ccccc32)cc1	-30%	9%	16µM*	-8%	-42%
Cc1[nH]n(-c2ccccc2)c(=O)c1N=Nc1cccc(Cl)c1	u	-1%	-13%	11%	11%
CC(=O)c1cccc(NS(=O)(=O)c2ccc(N/C=C\C(=O)c3ccc(F)cc3)cc2)c1	x	2%	-5%	-18%	5%
CC(=O)Nc1n[nH]c(=S)s1	x	x	27%	u	x
CC(=O)c1cccc2c(O)c(C3=Nc4ccccc4C3=O)[nH]c12	u	25µM*	u	u	-36%
COc1cc(OC)c2c(-c3ccccc3)cc(=O)oc2c1C(CCN1CCN(c2ccccc2)CC1)c1ccc(N(C)C)cc1 (stereo unspecified)	-4%	0%	7.9µM*	1%	-2%
Cc1ccn2cc(-c3cccc(S(=O)(=O)N4CCCCC4)c3)nc2c1	x	-5%	-11%	-6%	-5%
COCCCNC(=O)c1ccc2c3c(onc13)-c1ccccc1C2=O	0.89µM*	-6%	u	4%	0%
Cc1nnc(N/N=C\c2ccc(-c3ccccc3[N+](=O)[O-])o2)n1N	1.8µM*	-1%	-13%	-2%	-41%

Source: PubChem BioAssay
